{
  "source": "PubChem BioAssay AID463173",
  "about": "(ICCB-Longwood Screening Facility, Harvard Medical School, 2010)",
  "note": "Out of some 52,000 compounds screened, about 4,300 (8.3%) were called active. No stated cut-off is given here; in the data, active means survival mostly below about 52% (no sharp cut-off); inactive means mostly above about 56%. Many of the other results were omitted from the sample, so actives are more common in it than they were.",
  "data": [
    {"test_system": "DeltatarO mutant", "test": "growth inhibition of S. aureus wild type versus tarO mutant, primary screen, teichoic acid synthesis inhibitors, RN4220, OD600 (AID 463173)", "settings": "OD600, 18 h, hits give low values, screened at 18.75 µg/mL (by protocol)", "values": [
      {"molecule": "CCCCOC(=O)c1ccc(NC(=O)Cc2coc3ccc(C(C)C)cc23)cc1", "survival": "69% (inactive)"},
      {"molecule": "COc1ccc(NC(=O)Cn2c(SCc3ccc(C)cc3)nc3cccnc32)c(OC)c1", "survival": "82% (inactive)"},
      {"molecule": "Cc1ccc(NC(=O)CCN2C(=O)c3ccccc3Sc3ncccc32)c(Cl)c1", "survival": "74% (inactive)"},
      {"molecule": "COc1ccc(S(=O)(=O)N(C)Cc2nc(-c3cccc(C)c3)no2)cc1", "survival": "51% (inactive)"},
      {"molecule": "Cc1ccc(-c2noc(CNC(=O)c3ccccc3)n2)cc1", "survival": "63% (inactive)"},
      {"molecule": "O=C(CC1(O)C(=O)N(CCc2ccccc2)c2ccc(Br)cc21)c1ccccc1O", "note": "(stereo not given)", "survival": "40% (active)"},
      {"molecule": "Cc1ccc(-n2ncc(C(=O)NCc3ccco3)c2C2CCN(C(=O)OC(C)(C)C)CC2)cc1", "survival": "94% (inactive)"},
      {"molecule": "Cc1ccc(-n2c(SCC(=O)Nc3cccc(C)c3)nc3c(oc4ccccc43)c2=O)cc1", "survival": "99% (inactive)"},
      {"molecule": "O=C(NCCc1ccc(Cl)cc1)c1cc2c(s1)-c1ccccc1OC2", "survival": "61% (inactive)"},
      {"molecule": "CC(NC(=O)c1ccc2c(c1)CCN2S(=O)(=O)c1ccc(Cl)cc1)c1ccccc1", "note": "(stereo not given)", "survival": "67% (inactive)"},
      {"molecule": "CC(C)NC(=O)CCn1c(SCc2c(F)cccc2Cl)nc2c(sc3ccccc32)c1=O", "survival": "67% (inactive)"},
      {"molecule": "COc1cccc(OCCn2c(-c3ccc(Br)cc3)nc3ccccc3c2=O)c1", "survival": "82% (inactive)"},
      {"molecule": "C=Cc1ccc(Cn2c(=O)cc(C)c3c(C)nn(C)c32)cc1", "survival": "8% (active)"},
      {"molecule": "CCc1ccc(NCc2cc3ccc(OC)cc3n(CC(=O)Nc3ccc(F)cc3F)c2=O)cc1", "survival": "79% (inactive)"},
      {"molecule": "O=C(Nc1cccc(C(F)(F)F)c1)c1ccc(F)c(S(=O)(=O)N2CCc3ccccc3C2)c1", "survival": "91% (inactive)"},
      {"molecule": "COc1ccc(C(=O)NCCc2sc(-c3cccc(F)c3)nc2C)cc1", "survival": "67% (inactive)"},
      {"molecule": "Cc1cccc(-c2cc(NC(=O)c3ccccc3C)n(-c3ccccc3)n2)c1", "survival": "80% (inactive)"},
      {"molecule": "COc1ccc(CN(Cc2ccco2)c2cnc(S(C)(=O)=O)nc2C(=O)Nc2ccc(C)c(C)c2)cc1", "survival": "44% (active)"},
      {"molecule": "O=C(NCCc1nc2ccccc2n1Cc1ccc(Cl)cc1)c1ccccc1", "survival": "72% (inactive)"},
      {"molecule": "Cc1cc(Cl)c2cccc(Br)c2n1", "survival": "110% (inactive)"},
      {"molecule": "Cc1ccc(CSc2nc(N)cc(N)n2)cc1", "survival": "114% (inactive)"},
      {"molecule": "CCC(CC)C(=O)N1CCN(Cc2ccccc2)CC1", "survival": "94% (inactive)"},
      {"molecule": "Cc1nc(-c2ccc(F)cc2)sc1CCNC(=O)c1ccco1", "survival": "116% (inactive)"},
      {"molecule": "CCOc1ccc(-c2cc(NC(=O)Nc3ccc(Cl)cc3)c(C(=O)OC)s2)cc1", "survival": "101% (inactive)"},
      {"molecule": "CCC(Sc1nc2nccnc2c(=O)n1Cc1ccc(F)cc1)C(=O)NC1CCCCC1", "note": "(stereo not given)", "survival": "42% (active)"},
      {"molecule": "CCN(C(=O)CSc1nc(-c2ccc(C(C)C)cc2)no1)c1cccc(C)c1", "survival": "84% (inactive)"},
      {"molecule": "O=C(NCc1ccc(Cl)cc1)NCc1noc2ccccc12", "survival": "41% (inactive)"},
      {"molecule": "O=C(Nc1nc2c(s1)CCCCCC2)Nc1ccc(F)cc1F", "survival": "0% (active)"},
      {"molecule": "Cc1cccc(OCc2ccc(-c3nc(C#N)c(N4CCC(C(N)=O)CC4)o3)o2)c1", "survival": "80% (inactive)"},
      {"molecule": "COc1ccc(NC(=O)c2oc3ccccc3c2NC(=O)c2cccc(F)c2)c(OC)c1", "survival": "95% (inactive)"}
    ]}
  ]
}
